# Experimental data published in PubChem BioAssay AID430 (Sanford-Burnham Center for Chemical Genomics, 2006).
# The whole screen tested about 63,000 compounds, of which about 1,100 (1.7%) were called active. This excerpt belongs to a sample that is enriched for actives. Entries with a potency or affinity are not part of this list. Unmarked numbers belong to inactive results. Cut-off read from the data, not from the text of the source: active = cytotoxicity above about 50%; inactive = the rest.
# Assay: HPDE-C7 pancreatic duct cell viability loss – fluorescence, HTS (AID 430);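 note: cells exposed to compound for 48 hours before viability readout; 0% = vehicle and 100% = reference cytotoxic drug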
# Settings: HPDE-C7 pancreatic duct cells viability, at 10 µM, stronger effect = higher value
row,SMILES,cytotoxicity
1,COc1ccc2[nH]c(C(=O)O)c(CCC(=O)O)c2c1,5.8%
2,COc1ccc(N(C)C(=O)Nc2ccc3c(c2)nnn3C)cc1,-17.6%
3,COc1ccc(NC(=O)CSc2nnc(CNC(=O)c3ccco3)o2)c(OC)c1,-0.9%
4,CSc1ccccc1NC(=O)c1cnc2scc(C)n2c1=O,-4.8%
5,Cc1nc(NC(=O)CSc2nc3cccnc3n2C2CCCCC2)sc1C,9.2%
6,Cc1oc(-c2cccc(Cl)c2)nc1CN1CCC(C(=O)N2CCN(c3ccccn3)CC2)CC1,15.5%
7,O=C(CSc1nnc(-c2cccnc2)n1Cc1ccco1)c1ccccc1,-18.2%
8,COc1ccc(N2CCN(CC(=O)Nc3nnc(-c4ccccc4)s3)CC2)cc1,50.3% (active)
9,Cc1cc(NC(=O)CSc2nnc(Cn3c(=O)sc4ccccc43)n2-c2ccccc2C)no1,-24.2%
10,CCCc1cc(=O)[nH]c(SC(CC)C(=O)Nc2ccccc2C#N)n1 (configuration not stated),-23.8%
11,CCOC(=O)c1[nH]c(C)c(C(=O)N2CCN(c3cccc(Cl)c3)CC2)c1C,13.5%
12,O=S(=O)(Nc1cccnc1)c1ccc2c(c1)OCCO2,-9.7%
13,C[C@]12CC[C@@H]3c4ccc(O)cc4CC[C@H]3[C@@H]1CC[C@@H]2OC(=O)CCC(=O)O,4.5%
14,CCOc1ccc2nc(NC(=O)CN3CCC(n4nnc5cc(F)ccc54)CC3)sc2c1,55.7% (active)
15,CSc1nc(N)nc(SCC(=O)c2ccc(C)cc2)c1C#N,3.8%
16,CCCCS(=O)CC(COCc1ccccc1)OC(=O)CSc1nc(C)cc(C)n1 (configuration not stated),8.8%
17,COc1ccc(NC(=O)C(Cc2ccccc2)NC(=O)c2ccco2)cc1OC (configuration not stated),-0.4%
18,CC(C)c1nc(SCc2ccccn2)c2c(=O)n(C)c(=O)n(C)c2n1,-2%
19,Cc1nnc(SCc2ccc(Cl)cc2)n1CC1CCCO1 (configuration not stated),2.4%
20,CC(=O)N1CCc2cc(S(=O)(=O)NC(CC(C)C)C(=O)Nc3cc(C)ccn3)ccc21 (configuration not stated),-6.7%
21,Cc1ccc(OC(=O)CCC(=O)N2CCc3ccccc32)cc1,4%
22,Cc1cc(NC(=O)c2c(-c3ccccc3Cl)noc2C)no1,-12.4%
23,O=S(=O)(NCc1ccco1)c1cccc2cccnc12,15.9%
24,CCOC(=O)CSc1nnc([C@H](CC(C)C)NC(=O)OC(C)(C)C)o1,1.4%

row,SMILES,cytotoxicity
1,COc1ccc(OC)c(NS(=O)(=O)c2ccc(SC)cc2)c1,36.3%
2,O=C(Oc1ccc(Br)cc1)C1CC(=O)N(c2ccc(F)cc2)C1 (configuration not stated),-2.4%
3,O=C(Nc1cc(=O)c2ccccc2o1)N1CCCCC1,-24.9%
4,Cc1cc(C(=O)CSc2nnc(NCc3ccccc3)s2)c(C)n1C,58% (active)
5,COC(=O)c1ccc(OC(=O)c2ccc(OC)c(OC)c2)c(OC)c1,4.3%
6,CCOC(=O)c1sc(NC(=O)c2cc3c(C)nn(-c4ccccc4)c3s2)nc1C,4%
7,COCCCN1C(=O)c2[nH]nc(-c3ccccc3O)c2C1c1cccc(Cl)c1 (configuration not stated),13.3%
8,CCC(C)OC(=O)c1[nH]c2c(c1C)C(=O)CC(c1ccc(N(C)C)cc1)C2 (configuration not stated),11.5%
9,Cc1ccccc1S(=O)(=O)Cc1ccc(C(=O)N2CCN(c3cccc(C)c3C)CC2)o1,87.9% (active)
10,Brc1cnn(-c2nc(N3CCOCC3)nc(N3CCOCC3)n2)c1,5.8%
11,CCC(Sc1nncn1C)C(=O)Nc1nnc(-c2ccccc2Cl)s1 (configuration not stated),3.8%
12,C=CCN1C(=O)C2(c3ccccc31)C1CCCC=C1C(C#N)=C(N)C2(C#N)C#N (configuration not stated),-22.1%
13,CCOC(=O)C1=C(CSc2nc(C)cc(C)c2C#N)OC(N)=C(C#N)C1c1cccs1 (configuration not stated),-28.5%
14,CCc1nnc(NC(=O)CSc2nnc(-c3ccccc3O)n2-c2ccc(C)cc2C)s1,73.5% (active)
15,Cc1cc(C)n(S(=O)(=O)c2ccc3ccccc3c2)n1,28.5%
16,COc1cc(C(=S)N2CCCC2)cc(Cl)c1O,-4%
17,C/C(CC(O)c1ccc2ccccc2n1)=N/O (configuration not stated),0.7%
18,COC(=O)C(C)NS(=O)(=O)c1ccc(NC(C)=O)cc1 (configuration not stated),-12.8%
19,O=C1C(=C2CCCCC2)SC(=S)N1Cc1ccco1,60.9% (active)
20,Oc1ccc(Br)cc1-c1cc(-c2ccccc2F)[nH]n1,12.4%
21,CN1CCN(Cc2cc(COCc3ccccc3)c3cccnc3c2O)CC1,-9.2%
22,CCOC(=O)C1=C(C)NC(SCc2cc(=O)[nH][nH]2)=C(C#N)C1c1cccs1 (configuration not stated),37.1%
23,N#C/C(=C(/O)CN1CCOCC1)c1nc2ccccc2s1,1.3%
